These results are taken from publication PMC7862700, “An all-to-all approach to the identification of sequence-specific readers for epigenetic DNA modifications on cytosine”.

Test in all cases: DAPPL (digital affinity profiling via proximity ligation, sequencing); 10 mM Tris-HCl pH 7.5, 50 mM NaCl, 1 mM DTT, 4% glycerol, room temperature, 30 min; GST-TFs on glutathione beads, 16-mer random dsDNA library, 0.1% formaldehyde crosslink after washing; high values mean tight binding
One assay addresses T1, FEV (Homo sapiens, UniProt Q99581 1-238).
T1 sequence: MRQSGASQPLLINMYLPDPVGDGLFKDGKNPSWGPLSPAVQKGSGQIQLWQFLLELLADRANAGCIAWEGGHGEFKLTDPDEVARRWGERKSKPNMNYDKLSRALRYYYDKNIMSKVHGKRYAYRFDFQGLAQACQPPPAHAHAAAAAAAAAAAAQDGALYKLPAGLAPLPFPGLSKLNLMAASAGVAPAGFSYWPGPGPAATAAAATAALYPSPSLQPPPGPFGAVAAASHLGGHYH
The conditions noted are these: protein: recombinant; tags: N-terminal GST; dsDNA, one strand shown. The method in brief:
(§1)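 In yeast, human transcription factors were expressed with a GST fusion, then pulled down on glutathione beads and given DNA barcodes. Pooled with a tag-only sample, they were exposed to 200 nmole of a 16-mer random double-stranded DNA library (Tris/NaCl/DTT/glycerol buffer, room temperature, 30 min), washed, crosslinked with 0.1% formaldehyde, proximity-ligated using BsaI/T4 ligase for 1 h at 37 °C, PCR-amplified and read on an Illumina NextSeq500. Each hexamer's frequency of reads for a factor, divided by the matching frequency for the tag-only sample, gives the binding signal.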

The target in the next assay is ETV5 (Homo sapiens, UniProt P41161 1-510). The conditions noted are these: protein: recombinant; tags: N-terminal GST; dsDNA, one strand shown. A digest of the protocol:
as §1

The target in the next assay is HSF1 (Homo sapiens, UniProt Q00613 1-529). The conditions noted are these: protein: recombinant; tags: N-terminal GST; chain copies: 3; dsDNA, one strand shown. A digest of the protocol: as §1
Sequence of HSF1 (Q00613 whole entry): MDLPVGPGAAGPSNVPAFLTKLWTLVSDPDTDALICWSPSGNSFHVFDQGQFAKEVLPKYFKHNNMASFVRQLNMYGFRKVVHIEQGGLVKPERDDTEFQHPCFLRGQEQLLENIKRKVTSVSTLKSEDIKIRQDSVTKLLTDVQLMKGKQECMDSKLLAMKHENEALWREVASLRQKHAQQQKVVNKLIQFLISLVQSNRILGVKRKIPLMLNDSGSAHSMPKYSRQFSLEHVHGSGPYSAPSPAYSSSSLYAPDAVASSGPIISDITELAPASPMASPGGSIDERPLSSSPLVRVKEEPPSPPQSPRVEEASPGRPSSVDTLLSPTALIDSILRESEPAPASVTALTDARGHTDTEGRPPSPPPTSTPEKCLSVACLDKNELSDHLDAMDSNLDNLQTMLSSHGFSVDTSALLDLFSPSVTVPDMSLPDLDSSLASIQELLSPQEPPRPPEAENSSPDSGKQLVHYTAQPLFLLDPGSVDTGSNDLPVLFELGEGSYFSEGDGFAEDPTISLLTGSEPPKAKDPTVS
The next assay addresses T2, SPIC (Homo sapiens, UniProt Q8N5J4 1-248).
T2 sequence: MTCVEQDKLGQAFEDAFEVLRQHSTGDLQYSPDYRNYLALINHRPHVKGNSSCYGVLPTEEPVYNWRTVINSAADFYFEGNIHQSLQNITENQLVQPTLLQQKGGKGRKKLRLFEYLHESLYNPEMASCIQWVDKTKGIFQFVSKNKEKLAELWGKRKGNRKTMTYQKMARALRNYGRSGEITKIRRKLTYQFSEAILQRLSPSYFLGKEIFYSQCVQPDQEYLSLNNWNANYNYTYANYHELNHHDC
The conditions noted are these: protein: recombinant; tags: N-terminal GST; dsDNA, one strand shown. The method in brief: as §1

A further assay has as its target ELF4 (Homo sapiens, UniProt Q99607 1-663). The conditions noted are these: protein: recombinant; tags: N-terminal GST; dsDNA, one strand shown. The method in brief:
as §1

In another assay the target is T3, ELK4 (Homo sapiens, UniProt P28324-2 1-405).
T3 sequence: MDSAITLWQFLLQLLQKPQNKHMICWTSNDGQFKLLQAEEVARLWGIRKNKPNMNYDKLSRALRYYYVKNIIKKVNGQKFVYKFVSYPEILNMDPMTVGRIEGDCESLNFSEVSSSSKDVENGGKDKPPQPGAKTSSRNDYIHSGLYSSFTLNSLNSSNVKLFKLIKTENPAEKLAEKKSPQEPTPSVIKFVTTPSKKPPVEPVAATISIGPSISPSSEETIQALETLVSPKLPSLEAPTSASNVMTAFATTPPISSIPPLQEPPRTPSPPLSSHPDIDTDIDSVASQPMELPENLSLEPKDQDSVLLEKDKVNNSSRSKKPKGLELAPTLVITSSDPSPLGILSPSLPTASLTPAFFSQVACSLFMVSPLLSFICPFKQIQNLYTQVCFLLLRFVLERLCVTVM
The conditions noted are these: protein: recombinant; tags: N-terminal GST; dsDNA, one strand shown. The method in brief: as §1

For a further assay, the target named is T4, ETV2 (Homo sapiens, UniProt O00321 1-342).
T4 sequence: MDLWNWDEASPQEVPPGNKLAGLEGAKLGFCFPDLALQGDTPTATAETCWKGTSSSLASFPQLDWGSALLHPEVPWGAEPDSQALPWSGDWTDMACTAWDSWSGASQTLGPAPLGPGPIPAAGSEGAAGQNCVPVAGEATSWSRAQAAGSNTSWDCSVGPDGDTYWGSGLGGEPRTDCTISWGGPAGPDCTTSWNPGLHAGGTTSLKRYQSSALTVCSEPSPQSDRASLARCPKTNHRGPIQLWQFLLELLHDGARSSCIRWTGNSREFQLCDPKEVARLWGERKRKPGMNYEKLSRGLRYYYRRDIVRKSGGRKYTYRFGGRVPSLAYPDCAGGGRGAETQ
The conditions noted are these: protein: recombinant; tags: N-terminal GST; dsDNA, one strand shown. The method in brief:
as §1

A further assay addresses T5, ELF3 (Homo sapiens, UniProt P78545 1-371).
T5 sequence: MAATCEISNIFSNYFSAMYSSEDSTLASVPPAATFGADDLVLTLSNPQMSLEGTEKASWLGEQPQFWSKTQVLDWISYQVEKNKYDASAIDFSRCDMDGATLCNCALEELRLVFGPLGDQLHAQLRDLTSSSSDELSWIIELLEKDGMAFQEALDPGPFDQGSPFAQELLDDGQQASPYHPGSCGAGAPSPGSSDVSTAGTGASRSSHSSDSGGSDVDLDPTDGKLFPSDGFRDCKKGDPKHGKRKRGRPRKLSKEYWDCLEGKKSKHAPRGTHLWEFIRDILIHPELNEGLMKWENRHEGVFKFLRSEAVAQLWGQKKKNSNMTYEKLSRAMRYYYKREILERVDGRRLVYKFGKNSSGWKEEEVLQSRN
The conditions noted are these: protein: recombinant; tags: N-terminal GST; dsDNA, one strand shown. A digest of the protocol:
as §1

Another assay has as its target CRX (Homo sapiens, UniProt O43186 1-299). The conditions noted are these: protein: recombinant; tags: N-terminal GST; dsDNA, one strand shown. The method in brief: as §1
The next assay addresses ETV1 (Homo sapiens, UniProt P50549 1-477). The conditions noted are these: protein: recombinant; tags: N-terminal GST; dsDNA, one strand shown. A digest of the protocol:
as §1

A further assay concerns the target T6, ERF (Homo sapiens, UniProt P50548 1-548).
T6 sequence: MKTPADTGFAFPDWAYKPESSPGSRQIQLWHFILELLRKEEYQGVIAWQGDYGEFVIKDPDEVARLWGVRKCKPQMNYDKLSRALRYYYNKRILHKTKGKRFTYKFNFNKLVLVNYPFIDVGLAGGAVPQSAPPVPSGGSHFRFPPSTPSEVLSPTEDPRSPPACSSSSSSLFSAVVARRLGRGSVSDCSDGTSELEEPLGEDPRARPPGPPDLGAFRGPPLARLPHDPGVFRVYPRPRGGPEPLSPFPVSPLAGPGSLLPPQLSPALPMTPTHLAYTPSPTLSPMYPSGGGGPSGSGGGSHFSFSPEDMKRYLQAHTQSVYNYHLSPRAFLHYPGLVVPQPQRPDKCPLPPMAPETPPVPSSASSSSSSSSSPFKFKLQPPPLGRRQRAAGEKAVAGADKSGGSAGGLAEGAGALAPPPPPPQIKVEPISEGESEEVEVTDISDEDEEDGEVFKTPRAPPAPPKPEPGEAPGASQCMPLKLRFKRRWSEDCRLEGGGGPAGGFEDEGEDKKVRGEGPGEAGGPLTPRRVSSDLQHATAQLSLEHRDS
The conditions noted are these: protein: recombinant; tags: N-terminal GST; dsDNA, one strand shown. The method in brief: as §1

A further assay deals with T7, ETV3L (Homo sapiens, UniProt Q6ZN32 1-361).
T7 sequence: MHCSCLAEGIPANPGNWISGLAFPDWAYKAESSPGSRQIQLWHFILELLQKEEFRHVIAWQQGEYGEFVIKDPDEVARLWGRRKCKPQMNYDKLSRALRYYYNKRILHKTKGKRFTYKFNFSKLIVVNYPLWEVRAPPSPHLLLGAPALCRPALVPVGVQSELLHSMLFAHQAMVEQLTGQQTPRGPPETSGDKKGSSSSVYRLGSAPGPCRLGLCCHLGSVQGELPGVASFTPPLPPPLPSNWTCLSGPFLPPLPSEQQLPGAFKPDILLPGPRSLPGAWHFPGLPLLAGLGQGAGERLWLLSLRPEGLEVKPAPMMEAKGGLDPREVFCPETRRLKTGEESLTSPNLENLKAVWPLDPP
The conditions noted are these: protein: recombinant; tags: N-terminal GST; dsDNA, one strand shown. A digest of the protocol: as §1

For another assay, the target named is T8, ETS2 (Homo sapiens, UniProt P15036 1-469).
T8 sequence: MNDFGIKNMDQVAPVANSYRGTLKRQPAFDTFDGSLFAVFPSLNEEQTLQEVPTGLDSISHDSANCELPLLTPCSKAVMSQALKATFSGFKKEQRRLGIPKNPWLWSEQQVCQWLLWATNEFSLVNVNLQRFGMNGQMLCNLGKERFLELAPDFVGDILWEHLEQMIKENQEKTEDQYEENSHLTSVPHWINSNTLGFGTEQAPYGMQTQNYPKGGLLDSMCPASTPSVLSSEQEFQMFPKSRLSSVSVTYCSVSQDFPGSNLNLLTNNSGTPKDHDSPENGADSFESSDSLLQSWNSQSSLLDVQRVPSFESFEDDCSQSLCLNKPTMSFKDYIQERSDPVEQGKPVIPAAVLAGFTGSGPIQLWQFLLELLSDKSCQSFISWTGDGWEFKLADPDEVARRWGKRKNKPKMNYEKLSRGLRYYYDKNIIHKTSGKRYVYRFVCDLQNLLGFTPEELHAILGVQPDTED
The conditions noted are these: protein: recombinant; tags: N-terminal GST; dsDNA, one strand shown. The method in brief:
as §1

The next assay has as its target T9, SPDEF (Homo sapiens, UniProt O95238 1-335).
T9 sequence: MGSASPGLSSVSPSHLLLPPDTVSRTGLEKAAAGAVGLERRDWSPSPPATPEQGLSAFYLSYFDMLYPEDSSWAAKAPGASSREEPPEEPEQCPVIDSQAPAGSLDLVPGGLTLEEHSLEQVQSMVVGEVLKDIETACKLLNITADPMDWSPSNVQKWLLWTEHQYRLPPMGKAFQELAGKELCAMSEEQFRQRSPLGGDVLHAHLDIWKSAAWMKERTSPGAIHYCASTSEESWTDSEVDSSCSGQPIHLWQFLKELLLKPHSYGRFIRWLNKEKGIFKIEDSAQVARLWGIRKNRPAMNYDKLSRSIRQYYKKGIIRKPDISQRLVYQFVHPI
The conditions noted are these: protein: recombinant; tags: N-terminal GST; dsDNA, one strand shown. A digest of the protocol: as §1

For the next assay, the target named is T10, ETV7 (Homo sapiens, UniProt Q9Y603 1-341).
T10 sequence: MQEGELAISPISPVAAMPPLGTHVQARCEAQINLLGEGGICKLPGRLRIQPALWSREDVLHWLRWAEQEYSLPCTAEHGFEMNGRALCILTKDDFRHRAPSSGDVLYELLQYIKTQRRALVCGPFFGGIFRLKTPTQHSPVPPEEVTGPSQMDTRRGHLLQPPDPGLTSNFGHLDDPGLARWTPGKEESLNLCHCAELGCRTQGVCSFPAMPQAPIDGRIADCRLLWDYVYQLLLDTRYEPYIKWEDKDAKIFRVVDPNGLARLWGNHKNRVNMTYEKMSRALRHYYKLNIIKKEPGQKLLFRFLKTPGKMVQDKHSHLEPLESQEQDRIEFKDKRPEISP
The conditions noted are these: protein: recombinant; tags: N-terminal GST; dsDNA, one strand shown. The method in brief:
as §1

The target of the next assay is T11, ELF5 (Homo sapiens, UniProt Q9UKW6-2 1-255).
T11 sequence: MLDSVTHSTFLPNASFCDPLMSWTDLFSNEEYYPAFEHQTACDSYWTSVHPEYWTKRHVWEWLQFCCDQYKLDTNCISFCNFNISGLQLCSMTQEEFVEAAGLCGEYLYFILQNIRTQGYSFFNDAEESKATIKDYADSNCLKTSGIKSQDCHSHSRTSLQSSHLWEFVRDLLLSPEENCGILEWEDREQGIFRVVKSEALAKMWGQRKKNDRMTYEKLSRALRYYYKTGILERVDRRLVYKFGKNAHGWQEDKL
The conditions noted are these: protein: recombinant; tags: N-terminal GST; dsDNA, one strand shown. The method in brief:
as §1

In another assay the target is T12, ETV3 (Homo sapiens, UniProt P41162-2 1-143).
T12 sequence: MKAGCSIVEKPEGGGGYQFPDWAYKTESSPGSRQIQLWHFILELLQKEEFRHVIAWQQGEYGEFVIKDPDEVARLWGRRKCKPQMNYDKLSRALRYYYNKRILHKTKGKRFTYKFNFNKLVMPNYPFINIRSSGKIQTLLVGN
The conditions noted are these: protein: recombinant; tags: N-terminal GST; dsDNA, one strand shown. A digest of the protocol:
as §1

The target of another assay is ETV6 (Homo sapiens, UniProt P41212 1-452). The conditions noted are these: protein: recombinant; tags: N-terminal GST; dsDNA, one strand shown. The method in brief:
as §1

Sequence of CRX (O43186 whole entry): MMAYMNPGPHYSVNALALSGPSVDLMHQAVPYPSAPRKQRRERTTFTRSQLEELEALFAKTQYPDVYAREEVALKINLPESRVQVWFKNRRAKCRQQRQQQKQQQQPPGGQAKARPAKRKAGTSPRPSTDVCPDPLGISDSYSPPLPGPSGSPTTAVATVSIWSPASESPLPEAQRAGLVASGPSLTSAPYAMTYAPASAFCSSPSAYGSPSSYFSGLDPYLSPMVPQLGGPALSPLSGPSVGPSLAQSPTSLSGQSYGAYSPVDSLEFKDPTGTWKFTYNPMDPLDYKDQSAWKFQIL
Sequence of ETV6 (P41212 whole entry): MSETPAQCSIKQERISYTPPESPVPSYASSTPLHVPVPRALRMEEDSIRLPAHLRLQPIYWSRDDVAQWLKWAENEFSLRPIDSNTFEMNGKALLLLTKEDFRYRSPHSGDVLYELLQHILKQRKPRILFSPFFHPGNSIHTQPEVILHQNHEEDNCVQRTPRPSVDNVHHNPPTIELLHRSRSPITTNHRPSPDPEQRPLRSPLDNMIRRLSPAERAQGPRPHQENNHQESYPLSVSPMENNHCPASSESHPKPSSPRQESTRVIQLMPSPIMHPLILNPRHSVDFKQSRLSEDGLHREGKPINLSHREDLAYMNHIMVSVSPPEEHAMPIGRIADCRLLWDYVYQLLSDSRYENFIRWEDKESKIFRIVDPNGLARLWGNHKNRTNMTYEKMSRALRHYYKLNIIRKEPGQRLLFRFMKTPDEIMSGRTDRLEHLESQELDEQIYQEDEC
Sequence of ELF4 (Q99607 whole entry): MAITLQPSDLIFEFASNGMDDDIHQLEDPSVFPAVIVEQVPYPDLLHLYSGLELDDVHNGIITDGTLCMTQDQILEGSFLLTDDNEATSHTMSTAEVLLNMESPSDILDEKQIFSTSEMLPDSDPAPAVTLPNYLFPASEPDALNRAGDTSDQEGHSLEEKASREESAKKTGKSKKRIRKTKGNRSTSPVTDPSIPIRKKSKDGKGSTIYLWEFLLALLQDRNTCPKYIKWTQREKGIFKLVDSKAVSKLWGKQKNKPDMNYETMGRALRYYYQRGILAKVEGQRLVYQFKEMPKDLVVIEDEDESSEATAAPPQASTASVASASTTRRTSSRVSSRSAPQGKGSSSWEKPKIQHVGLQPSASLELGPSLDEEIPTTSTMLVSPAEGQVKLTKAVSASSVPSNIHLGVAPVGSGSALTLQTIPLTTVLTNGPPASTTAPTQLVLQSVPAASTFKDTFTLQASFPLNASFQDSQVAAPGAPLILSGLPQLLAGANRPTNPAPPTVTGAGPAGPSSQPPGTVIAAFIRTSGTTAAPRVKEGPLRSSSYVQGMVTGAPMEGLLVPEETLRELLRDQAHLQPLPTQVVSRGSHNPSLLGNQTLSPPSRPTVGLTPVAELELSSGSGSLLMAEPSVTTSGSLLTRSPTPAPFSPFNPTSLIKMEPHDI
Sequence of ETV5 (P41161 whole entry): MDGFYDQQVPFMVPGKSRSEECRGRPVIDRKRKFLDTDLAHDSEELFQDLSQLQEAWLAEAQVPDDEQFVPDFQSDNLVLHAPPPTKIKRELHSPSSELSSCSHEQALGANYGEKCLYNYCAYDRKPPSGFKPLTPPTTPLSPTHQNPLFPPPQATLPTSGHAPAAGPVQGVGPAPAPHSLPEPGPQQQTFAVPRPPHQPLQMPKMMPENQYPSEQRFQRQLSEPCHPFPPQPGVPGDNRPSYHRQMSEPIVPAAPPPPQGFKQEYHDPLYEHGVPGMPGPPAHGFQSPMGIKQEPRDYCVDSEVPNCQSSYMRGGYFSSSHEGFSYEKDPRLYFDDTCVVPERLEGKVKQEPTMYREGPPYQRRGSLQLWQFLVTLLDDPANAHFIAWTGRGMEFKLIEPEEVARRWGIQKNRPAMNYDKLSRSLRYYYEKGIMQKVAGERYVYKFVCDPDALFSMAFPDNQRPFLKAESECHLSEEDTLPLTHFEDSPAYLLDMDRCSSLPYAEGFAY
Sequence of ETV1 (P50549 whole entry): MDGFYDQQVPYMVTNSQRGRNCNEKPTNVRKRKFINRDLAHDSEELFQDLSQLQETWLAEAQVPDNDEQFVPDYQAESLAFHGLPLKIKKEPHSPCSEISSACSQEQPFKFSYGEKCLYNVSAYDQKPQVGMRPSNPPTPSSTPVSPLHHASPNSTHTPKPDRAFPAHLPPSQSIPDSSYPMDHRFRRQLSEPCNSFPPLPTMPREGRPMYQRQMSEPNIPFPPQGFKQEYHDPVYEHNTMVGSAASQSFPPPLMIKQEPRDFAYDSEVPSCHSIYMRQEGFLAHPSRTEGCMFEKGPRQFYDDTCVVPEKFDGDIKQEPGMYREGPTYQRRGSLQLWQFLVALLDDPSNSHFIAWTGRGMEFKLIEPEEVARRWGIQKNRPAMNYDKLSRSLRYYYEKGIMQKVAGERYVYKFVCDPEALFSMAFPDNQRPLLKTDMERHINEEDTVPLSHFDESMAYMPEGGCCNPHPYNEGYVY

For GATGTT, the binding signal in the assay with FEV is 1.22 fold enrichment (6-mer frequency, TF over GST control); with ETV5 it was 1.31 fold enrichment (6-mer frequency, TF over GST control); with HSF1, 1.18 fold enrichment (6-mer frequency, TF over GST control); with SPIC it was 1.39 fold enrichment (6-mer frequency, TF over GST control); with ELF4 it was 1.22 fold enrichment (6-mer frequency, TF over GST control); with ELK4 it was 1.16 fold enrichment (6-mer frequency, TF over GST control). The binding signal with ETV2 was 1.21 fold enrichment (6-mer frequency, TF over GST control); in the assay with ELF3, 1.22 fold enrichment (6-mer frequency, TF over GST control); with CRX, 1.08 fold enrichment (6-mer frequency, TF over GST control); in the assay with ETV1, 1.25 fold enrichment (6-mer frequency, TF over GST control); with ERF, 1.24 fold enrichment (6-mer frequency, TF over GST control); in the assay with ETV3L it was 1.31 fold enrichment (6-mer frequency, TF over GST control). Besides, the binding signal with ETS2 is 1.24 fold enrichment (6-mer frequency, TF over GST control); in the assay with SPDEF it was 1.51 fold enrichment (6-mer frequency, TF over GST control); with ETV7 it was 1.21 fold enrichment (6-mer frequency, TF over GST control); with ELF5 it was 1.32 fold enrichment (6-mer frequency, TF over GST control); in the assay with ETV3 it was 1.34 fold enrichment (6-mer frequency, TF over GST control); in the assay with ETV6 it was 1.3 fold enrichment (6-mer frequency, TF over GST control).
